Test results reported in the supplement of paper PMC11060735.
Where “and” joins values, the source holds several entries; their conditions need not be identical. Equal entries are not always repeated. Structures can show the parent of a compound that is named as a salt. The campaign covered roughly 1,800 compounds. About 50 (3%) showed activity. Shown is part of a subset that was picked to be rich in actives. Unmarked numbers belong to inactive results.

Tested on: mouse p16Ink4a+/- lung fibroblasts (INKBRITE, bleomycin-injured)
Assay: percentage of GFP+ (p16Ink4a+) fibroblasts among all cells in well; higher = less depletion of p16Ink4a+ cells, active = 20 or less
Conditions: 1 µM; 3 days

SMILES	percentage of GFP+
N[C@@H](CC(=O)N1CCn2c(nnc2C(F)(F)F)C1)Cc1cc(F)c(F)cc1F [Sitagliptin]	44.6%
COc1cc(OC)c(/C=C/S(=O)(=O)Cc2ccc(OC)c(NCC(=O)O)c2)c(OC)c1 [Rigosertib]	27.9%
COc1cc([C@@H]2c3cc4c(cc3[C@@H](O[C@@H]3O[C@@H]5CO[C@@H](c6cccs6)O[C@H]5[C@H](O)[C@H]3O)[C@H]3COC(=O)[C@H]23)OCO4)cc(OC)c1O [Teniposide]	21.1%
CC(C)c1cc(C(=O)N2Cc3ccc(CN4CCN(C)CC4)cc3C2)c(O)cc1O [Onalespib]	9.46% (active)
O=C(Nc1ccccc1Br)N[C@@H]1CCN(c2ccc(C(F)(F)F)cn2)C1	39.1%
CC(C)[C@H](C(=O)Nc1ccc(C(=O)NO)cc1)c1ccccc1	9.62% (active)
CC(=O)N1CCN(CCOc2ccc(C3CCN(C4=Nn5c(nnc5C(F)(F)F)CC4)CC3)cc2)CC1	43.8%
Cc1cc(C2CCCCC2)n(O)c(=O)c1 [Ciclopirox]	29.6% and 35.5%
Cc1cc(N2CCOCC2)ccc1Nc1nc(NC2CCCCC2)c2[nH]cnc2n1	33.6%
CC(C)c1c(C(=O)Nc2ccccc2)c(-c2ccccc2)c(-c2ccc(F)cc2)n1CC[C@@H](O)C[C@@H](O)CC(=O)O [Atorvastatin]	41.6%
Cc1ccc(=O)n(-c2ccccc2)c1 [Pirfenidone]	46%
O=C(O)COCCN1CCN(C(c2ccccc2)c2ccc(Cl)cc2)CC1 (centres undefined) [Cetirizine]	46.1%
CN1c2cc(O)c(N=NC(N)=O)cc2CC1S(=O)(=O)O (centres undefined) [Carbazochrome sodium sulfonate]	43%
Cc1ccc(C(=O)Nc2ccc(CN3CCN(C)CC3)c(C(F)(F)F)c2)cc1C#Cc1cnc2cccnn12 [Ponatinib]	31.2%
O=C(O)c1ccccc1 [Benzoic Acid]	44.8%
CC#C[C@]1(O)CC[C@H]2[C@@H]3CCC4=CC(=O)CCC4=C3[C@@H](c3ccc(N(C)C)cc3)C[C@@]21C [Mifepristone]	46.9%
CC(C)(C)C(=O)OCOP(=O)(COCCn1cnc2c(N)ncnc21)OCOC(=O)C(C)(C)C [Adefovir Dipivoxil]	19.4% (active)
Cn1c(=O)c2nc[nH]c2n(C)c1=O [Aminophylline, Theophylline]	44.7%
CC(=O)c1cc([N+](=O)[O-])c(Sc2cccc(Cl)c2Cl)s1	41.2%
CCC(=O)N1CCN(c2ccc(-n3c(=O)ccc4cnc5ccc(-c6cnc7ccccc7c6)cc5c43)cc2C(F)(F)F)CC1 [Torin 1]	46%
N=C(N)N/N=C/c1c(Cl)cccc1Cl [Guanabenz]	49.3%
COc1ccc(NS(=O)(=O)c2sc3ccc(Cl)cc3c2C)cc1N1CCNCC1	59.1%
CCc1cnn2c(NCc3ccc[n+]([O-])c3)cc(N3CCCC[C@H]3CCO)nc12 [Dinaciclib]	13% (active)
CC(C)(C)c1cnc(CSc2cnc(NC(=O)C3CCNCC3)s2)o1	28.7%
CC(=O)C1=C(O)C=C2Oc3c(C(C)=O)c(O)c(C)c(O)c3[C@]2(C)C1=O [(+)-Usniacin]	45.5%

SMILES	percentage of GFP+
CO[C@H]1C[C@@H]2CC[C@@H](C)[C@@](O)(O2)C(=O)C(=O)N2CCCC[C@H]2C(=O)O[C@H]([C@H](C)C[C@@H]2CC[C@@H](O)[C@H](OC)C2)CC(=O)[C@H](C)/C=C(\C)[C@@H](O)[C@@H](OC)C(=O)[C@H](C)C[C@H](C)/C=C/C=C/C=C/1C [Rapamycin]	37.8%
Nc1ccn([C@@H]2O[C@H](CO)[C@@H](O)[C@H]2O)c(=O)n1 [Cytidine]	48.9%
CCCC(C)NC(=O)c1ccc(Cl)c(Cl)c1 (centres undefined)	45.8%
C[C@@H](Oc1cc(-n2cnc3ccc(CN4CCN(C)CC4)cc32)sc1C(N)=O)c1ccccc1C(F)(F)F	27.8%
CN1CCc2c(c3ccccc3n2Cc2ccc(C(=O)NO)cc2)C1 [Tubastatin A HCl]	53.9% and 45%
CS(=O)(=O)N1CCN(Cc2cc3nc(-c4cccc5[nH]ncc45)nc(N4CCOCC4)c3s2)CC1	36.8%
CCOC(=O)[C@H](CCc1ccccc1)N[C@H]1CS[C@H](c2cccs2)CN(CC(=O)O)C1=O [Temocapril]	45.2%
O=C(Nc1ccc(OC(F)(F)F)cc1)c1sccc1NCc1ccnc2ccccc12	30.4%
C=CCc1cc(OC)c(O)c(C(=O)NCCO)c1 [Alibendol]	42.5%
COc1ccc2[nH]c(S(=O)Cc3ncc(C)c(OC)c3C)nc2c1 (centres undefined) [Esomeprazole; Omeprazole]	43.4% and 32.8%
CC1(C)CC(=O)c2c(C(F)(F)F)nn(-c3ccc(C(N)=O)c(N[C@H]4CC[C@H](OC(=O)CN)CC4)c3)c2C1	6.23% (active)
COc1ccc(COc2ccc(Cc3cnc(N)nc3N)cc2OC)cc1	33.4%
COc1ccc2c(c1)c(C1=C(c3c[nH]c4ccccc34)C(=O)NC1=O)cn2CCCN(C)C	60.7%
CC(C)CN(C[C@@H](O)[C@H](Cc1ccccc1)NC(=O)O[C@H]1CO[C@H]2OCC[C@H]21)S(=O)(=O)c1ccc(N)cc1 [Darunavir]	45.7%
O=C(c1ccc(OCCN2CCCCC2)cc1)c1c(-c2ccc(O)cc2)sc2cc(O)ccc12 [Raloxifene]	16.8% (active)
CN(C)CCOC(c1ccccc1)c1ccccc1 [Diphenhydramine]	47.9%
c1coc(CNc2ncnc3[nH]cnc23)c1 [Kinetin]	41.6%
C=CCNC(N)=S [Allylthiourea]	35%
C=CC(=O)Nc1cccc(Sc2nc(Nc3ccc(N4CCN(C)CC4)cc3)ncc2Cl)c1	46.3%
CC1(C)CC(=O)c2c(C(F)(F)F)nn(-c3ccc(C(N)=O)c(N[C@H]4CC[C@H](O)CC4)c3)c2C1	6.92% (active)
CC(=O)Nc1ccc(C(=O)Nc2ccccc2N)cc1 [Tacedinaline]	34.9%
CN1CC[C@H](c2c(O)cc(O)c3c(=O)cc(-c4ccccc4Cl)oc23)[C@H](O)C1 [Flavopiridol]	4.28% (active)
O=c1c(-c2ccc(O)cc2)coc2cc(O)cc(O)c12 [Genistein]	47.5%
COc1ccc(C[C@H](NC(=O)[C@H](C)NC(=O)CN2CCOCC2)C(=O)N[C@@H](Cc2ccccc2)C(=O)[C@]2(C)CO2)cc1	11.6% (active)
CC(C)c1nc(N(C)S(C)(=O)=O)nc(-c2ccc(F)cc2)c1/C=C/[C@@H](O)C[C@@H](O)CC(=O)O [Rosuvastatin, Rosuvastatin Calcium]	41.7%

SMILES	percentage of GFP+
C[C@H](N[C@@H](CCc1ccccc1)C(=O)O)C(=O)N1CCC[C@H]1C(=O)O [Enalaprilat]	36.7%
CC(C)n1c(/C=C/[C@@H](O)C[C@@H](O)CC(=O)O)c(-c2ccc(F)cc2)c2ccccc21 [Fluvastatin]	19.7% (active)
CC(=O)NC[C@H]1CN(c2ccc(N3CCOCC3)c(F)c2)C(=O)O1 [Linezolid]	52.5%
C#Cc1cccc(Nc2ncnc3cc(OCCOC)c(OCCOC)cc23)c1 [Erlotinib]	7.35% (active)
Clc1ccc(C2(c3ccc(-c4cn[nH]c4)cc3)CCNCC2)cc1	43.8%
CCC(CC)CC1(C(=O)Nc2ccccc2SC(=O)C(C)C)CCCCC1 [Dalcetrapib]	37.6%
COc1ccc(Cn2ccc3ccc(C(=O)NO)cc32)cc1	47.2%
COc1ccc(-c2cc(=O)c3c(O)cc(O)cc3o2)cc1O [Diosmetin]	42.4%
COc1ccc([C@@H]2CC(=O)c3c(O)cc(O)cc3O2)cc1O [Hesperetin]	47.8%
C=C(c1ccc(C(=O)O)cc1)c1cc2c(cc1C)C(C)(C)CCC2(C)C [Bexarotene]	46%
CNC(=O)[C@H](Cc1ccccc1)NC(=O)[C@H](CC(C)C)[C@H](CSc1cccs1)C(=O)NO [Batimastat]	41.9%
O=C(c1ccccc1)c1ccc2n1CCC2C(=O)O (centres undefined) [Ketorolac]	38.6%
Nc1nc(Cl)nc2c1ncn2[C@@H]1O[C@H](CO)[C@@H](O)[C@@H]1F [Clofarabine]	35.5%
CCOC(=O)N1CCC(=C2c3ccc(Cl)cc3CCc3cccnc32)CC1 [Loratadine]	54.5%
C/C(=N\NC(=S)N1CCC1)c1ccccn1	6.13% (active)
CC(C)C[C@@H](C=O)NC(=O)[C@H](CC(C)C)NC(=O)[C@H](CC(C)C)NC(=O)OCc1ccccc1	7.69% (active)
COc1cc(NC(=O)c2ccc(-c3ccc(Cl)cc3)o2)cc(OC)c1	52%
CCCCCOC(=O)Nc1nc(=O)n([C@@H]2O[C@H](C)[C@@H](O)[C@H]2O)cc1F [Capecitabine]	40.5%
Cn1cc(CNCC2CCN(c3ncc(C(=O)NO)cn3)CC2)c2ccccc21 [Quisinostat]	1.92% (active)
CC(C)(F)C[C@H](N[C@@H](c1ccc(-c2ccc(S(C)(=O)=O)cc2)cc1)C(F)(F)F)C(=O)NC1(C#N)CC1 [Odanacatib]	44.3%
CC(C)C[C@H](NC(=O)[C@H](CCc1ccccc1)NC(=O)CN1CCOCC1)C(=O)N[C@@H](Cc1ccccc1)C(=O)N[C@@H](CC(C)C)C(=O)[C@@]1(C)CO1 [Carfilzomib]	4.67% (active)
OCC(O)CN1CCN(c2ccccc2)CC1 (centres undefined) [Dropropizine]	51.5%
COC(=O)CCSCc1ccc(-c2onc(C)c2NC(=O)OC(C)c2ccccc2Cl)cc1 (centres undefined)	43.9%
COc1ccc2cc(-c3[nH]c(-c4ccc(S(C)=O)cc4)nc3-c3ccncc3)ccc2c1 (centres undefined) [Tie2 kinase inhibitor]	43.3%
